Assay results reported in PubChem BioAssay (NCATS).
Unmarked numbers belong to inactive results. Results filed as inconclusive are left out. Calls of active or inactive are those of the source. Unless noted, calls follow the shape of the dose curve; as a rule, active = well fitted curve in the direction sought with a large enough effect; inconclusive = small, poorly fitted or top-dose-only effect, or another doubt; inactive = no such curve, though single readings can be large; an effect the other way counts as inactive or inconclusive.

Key:
[1] = biological target: Lysosomal acid glucosylceramidase (Homo sapiens) (UniProt P04062); assay: Glucocerebrosidase-p2 (AID 348; in the data active = potency below about 10 µM; also: potency is read from the fitted curve at half-maximal effect); settings: purified GBA, blue fluorogenic substrate, 40 min
Summary of the method: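 Compounds titrated from 0.6 nM upwards against 0.2 nM enzyme in pH 5.9 citric acid/KH2PO4, taurocholate, tween-20; blue fluorogenic substrate 80 uM, 40 min room temperature, stopped and read Ex 365/Em 440 for AC50.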

[2] = AP1 Signaling Pathway (AID 357; active = well fitted curve in either direction with a large enough effect, not every such curve was filed as active;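 also: ME-180 reporter cells stimulated with EGF at its EC50 level; % is scaled to controls: 0 for no effect and ±100 for the full control effect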); settings: ME-180 AP-1-bla reporter, EGF-induced, beta-lactamase ratio, 5 h; at 7.69 µM (top of the series) unless noted
Summary of the method: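 A ratiometric CCF4 readout (405 nm excitation; 460 and 530 nm emission) quantified AP-1-driven beta-lactamase in ME-180 cells after 5 h with compound and EC50 EGF; AC50 values were derived for activators and inhibitors.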

[3] = biological target: Cytochrome P450 1A2 (Homo sapiens) (UniProt P05177); assay: p450-cyp1a2 (AID 410; calls by dose curve; also: potency is read from the fitted curve at half-maximal effect); settings: recombinant CYP1A2, luciferin-ME demethylation, luminescence; series mostly up to 57 µM
Summary of the method: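 20nM CYP1A2 with 100uM Luciferin-ME (at Km) in 100mM KPO4; compound preincubated 10 min, NADPH regeneration added, 60 min at room temperature. Luciferin quantified by luminescence after detection reagent; normalized to 57 uM furafylline.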

[4] = NFAT Signaling Pathway (AID 444; active = well fitted curve in either direction with a large enough effect, not every such curve was filed as active;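 also: carbachol stimulus at about its EC50 of 1 µM final; % is scaled to controls: 0 for no effect and ±100 for the full control effect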); settings: Jurkat NFAT-bla M1, carbachol, beta-lactamase ratio, 5 h; at 7.69 µM (top of the series) unless noted
Summary of the method: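 Jurkat cells with NFAT-driven β-lactamase reporter and co-expressed M1 receptor, stimulated with carbachol (final 1 uM, ~EC50), compound titration, 5 h at 37 °C. CCF4 loaded 1 h at RT; 460/530 nm ratio gave %activity and AC50.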

[5] = Stat Signaling Pathway (AID 446; active = well fitted curve in either direction with a large enough effect, not every such curve was filed as active;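 also: ME-180 cervical cancer cells given 40 pM IL-6 alongside compound; SIE-controlled beta-lactamase reporter measured as 460/530 nm FRET emission ratio; % is scaled to controls: 0 for no effect and ±100 for the full control effect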); settings: ME-180 SIE beta-lactamase reporter, IL-6 stimulated, 5 h; at 7.69 µM (top of the series) unless noted
Summary of the method: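 Screening format detects activators and inhibitors alike: ME-180 SIE-bla cells stimulated at 40 pM IL-6 for 5 hrs with compound, then dual-emission beta-lactamase read at 405 nm excitation.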

[6] = biological target: Glucocorticoid receptor (Homo sapiens) (UniProt P04150); assay: GR-GFP Redistribution (AID 450;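 active = compounds whose dose series gives a full or clear partial fitted curve of increased nuclear translocation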; also: potency is read from the fitted curve at half-maximal effect); settings: U2OS GR-GFP nuclear translocation, laser cytometry, 2 h
[7] = biological target: Glucocorticoid receptor (Homo sapiens) (UniProt P04150); assay: GR-EFC Redistribution (AID 451; calls by dose curve; also: potency is read from the fitted curve at half-maximal effect); settings: CHO-K1 GR-EFC translocation, beta-gal luminescence, 2 h
Summary of the method: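 CHO-K1 cells expressing nuclear EA and GR-ED fragments of b-gal; compounds titrated up to 46 uM final, 2 h at 37 C. GR nuclear translocation read as complemented b-gal luminescence after 1 h RT detection.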

[8] = biological target: Mitogen-activated protein kinase 10 (Mus musculus) (UniProt Q61831); assay: JNK3 AlphaScreen Assay (AID 530; active = well fitted curve in either direction with a large enough effect, not every such curve was filed as active;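 also: kinase came from lysate of stimulated human HepG2 cells; signal reports phosphorylation of biotinylated GST-cJun 1-79 at Ser73 with 10 µM ATP; % is scaled to controls: 0 for no effect and ±100 for the full control effect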); settings: JNK3 lysate, c-Jun phosphorylation; series mostly up to 57.1 µM
Summary of the method: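 Pre-activated (IL-1β/TNFα) JNK3 in HepG2 lysates phosphorylates biotin-GST-cJun(1-79), 10 uM ATP; anti-phospho-cJun(Ser73) AlphaScreen read at room temperature, pH 7.6 Tris buffer. Compounds pre-incubated 15 min as titrations.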

[9] = biological target: 3',5'-cyclic-AMP phosphodiesterase 4B (Homo sapiens) (UniProt Q07343); assay: qHTS Assay for Inhibitors of PDE-IV (AID 607; active = well fitted activation curve with a large enough effect in the main read-out, with a control signal flat, not every such curve was filed as active; also: % of control where 0% means no effect); settings: HEK293 ACTOne CNG channel cells, membrane potential fluorescence; series mostly up to 22.9 µM
Summary of the method: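 The readout is membrane depolarisation from a cAMP-sensing CNG channel, detected with a potential dye at ex 535/em 590. Cells were HEK293-derived (endogenous PDE-IV) at 1000 cells/well, titrated up to 22.9 uM final.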

[10] = biological target: Cytochrome P450 3A4 (Homo sapiens) (UniProt P08684); assay: qHTS Assay for Activators of Cytochrome P450 3A4 (AID 885); settings: recombinant CYP3A4, Luciferin-PPXE luminescence, 60 min; series mostly up to 57.1 µM; also: nearly all actives have a fitted effect of over 65% in size
Summary of the method: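 Steps: enzyme/substrate mix dispensed; compound added, 10 min RT; NADPH regeneration solution added, 60 min RT; luciferin detection buffer stops reaction; 20 min later luminescence measured.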

[11] = biological target: Dual specificity protein kinase CLK4 (Homo sapiens) (UniProt Q9HAZ1); assay: qHTS Assay for Inhibitors of CDC-like Kinase 4 (Kinase-Glo Assay) (AID 1770); settings: recombinant Clk4, Kinase-Glo ATP depletion luminescence; series mostly up to 66.7 µM; also: nearly all actives have a fitted effect of over 65% in size; also: potency is read from the fitted curve at half-maximal effect
Summary of the method: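 Recombinant human Clk4 (25 nM) phosphorylated RS repeat peptide (100 uM) with 1 uM ATP in Tris pH 7.5/MgCl2/EGTA/DTT/Triton buffer for 4.5 h at room temperature. Residual ATP was quantified by Kinase-Glo luciferase luminescence.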

[12] = biological target: Dual specificity protein kinase CLK4 (Homo sapiens) (UniProt Q9HAZ1); assay: qHTS Assay for Inhibitors of CDC-like Kinase 4 (ADP-FP Assay) (AID 1795); settings: Transcreener ADP fluorescence polarization; series mostly up to 50 µM; also: nearly all actives have a fitted effect of over 60% in size; also: potency is read from the fitted curve at half-maximal effect
Summary of the method: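 Recombinant human Clk4 (6.25 nM) phosphorylated RS repeat peptide (100 uM) with 1 uM ATP in Tris pH 7.5/MgCl2/EGTA/DTT/Triton buffer for one hour. ADP was quantified by Transcreener competitive fluorescence polarization against an ADP calibration curve.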

[13] = biological target: Ubiquitin carboxyl-terminal hydrolase 1 (Homo sapiens) (UniProt O94782); assay: Inhibitors of USP1/UAF1: Pilot qHTS (AID 504865); settings: purified USP1/UAF1, Ub-rhodamine cleavage fluorescence; series mostly up to 54.9 µM; also: nearly all actives have a fitted effect of over 35% in size; also: potency is read from the fitted curve at half-maximal effect
Summary of the method: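 USP1/UAF1 complex (1nM) preincubated with compound 15 min at room temperature, then Ub-Rho substrate (150nM final) added. Fluorescence read kinetically at 480/540 nm, 6 reads every 60 seconds. Buffer: 50mM HEPES pH 7.8, 0.5mM EDTA, 0.1 mg/ml BSA, 1mM TCEP, 0.01% Tween-20.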

[14] = Primary qHTS for small molecule stabilizers of the endoplasmic reticulum resident proteome: Secreted ER Calcium Modulated Protein (SERCaMP) assay (AID 1508630); settings: SH-SY5Y GLuc-SERCaMP (Gaussia luciferase released on ER calcium loss) secretion, thapsigargin, luminescence; series mostly up to 38.4 µM; also: % is scaled to controls: 0 for no effect and ±100 for the full control effect
Summary of the method: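 GLuc-SERCaMP-expressing SH-SY5Y cells, pretreated 16 h with compound, are challenged with thapsigargin to empty ER calcium stores; after 4 h, coelenterazine is added directly to the medium and luminescence is imaged.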

[15] = biological target: Cytochrome P450 3A4 (Homo sapiens) (UniProt P08684); assay: qHTS Assay for Inhibitors and Substrates of Cytochrome P450 3A4 (AID 884); settings: recombinant CYP3A4, Luciferin-PPXE luminescence; series mostly up to 57.1 µM; also: potency is read from the fitted curve at half-maximal effect; nearly all actives have a fitted effect of over 50% in size
Summary of the method: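 20 nM human CYP3A4 with 25 uM Luciferin-PPXE (at KM) in 200 mM KPO4, preincubated 10 min with compound; NADPH regeneration started a 60 min RT reaction. Luciferin detected by luminescence, normalized to 57 uM ketoconazole as full inhibition.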

[16] = biological target: Dual specificity protein kinase CLK4 (Homo sapiens) (UniProt Q9HAZ1); assay: qHTS Assay for Inhibitors of CDC-like Kinase 4 (ADP-Glo Assay) (AID 1771); settings: recombinant CLK4, ADP-Glo luminescence; series mostly up to 80 µM; also: nearly all actives have a fitted effect of over 70% in size; also: potency is read from the fitted curve at half-maximal effect
Summary of the method: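 25 nM Clk4 with 100 uM RS repeat peptide and 1 uM ATP (final) in buffer with 2 mM MgCl2, 0.5 mM EGTA, 2.5 mM DTT, 0.01% Triton X-100; 1 h at room temperature; ADP-Glo luminescence for ADP formed.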

[17] = biological target: Cytochrome P450 2D6 (Homo sapiens) (UniProt P10635); assay: qHTS Assay for Inhibitors and Substrates of Cytochrome P450 2D6 (AID 891); settings: recombinant CYP2D6, luciferin-ME EGE luminescence; series mostly up to 57.1 µM; also: potency is read from the fitted curve at half-maximal effect; nearly all actives have a fitted effect of over 60% in size
Summary of the method: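 Human CYP2D6 (5 nM) with 30 uM Luciferin-ME EGE (at Km) in 100 mM KPO4, compound preincubated 10 min, then NADPH regeneration system for 60 min at room temperature. Luciferin read by luminescence; normalized to 1.43 uM quinidine.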

[18] = biological target: Cytochrome P450 2C19 (Homo sapiens) (UniProt P33261); assay: qHTS Assay for Inhibitors and Substrates of Cytochrome P450 2C19 (AID 899); settings: recombinant CYP2C19, luciferin-H EGE luminescence; series mostly up to 57.1 µM; also: potency is read from the fitted curve at half-maximal effect; nearly all actives have a fitted effect of over 60% in size
Summary of the method: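 Signal comes from luciferase acting on luciferin released by CYP2C19-mediated hydroxylation of Luciferin-H EGE, 10uM (KM). Assay mix: 5nM enzyme, 50mM KPO4; 60 min at 37C with NADPH regeneration. Data normalized against 57uM ketoconazole.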

[19] = qHTS Assay for Identification of Small Molecule Agonists for Hypoxia Response Element Signaling Pathway (AID 914; active = well fitted activation curve with a large enough effect in the signal ratio, with a control signal flat, not every such curve was filed as active; the % refers to the signal ratio; also: potency is read from the fitted curve at half-maximal effect; as to activation: % of control where 0% means no effect); settings: ME-180 (cervical carcinoma) HRE-bla reporter, beta-lactamase ratio, CoCl2, 17 h; activation: active compounds read high
Summary of the method: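 AC50 values come from titration-series %Activity, taken as the 460/530nm ratio of CCF4 fluorescence (excitation 405nm). CellSensor HRE-bla ME-180 cells were treated 17 hours at 37 C with compound plus an EC50 level of CoCl2.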

Sequence of Glucocorticoid receptor (Homo sapiens) (P04150 whole entry, looked up, the tested form may be a part): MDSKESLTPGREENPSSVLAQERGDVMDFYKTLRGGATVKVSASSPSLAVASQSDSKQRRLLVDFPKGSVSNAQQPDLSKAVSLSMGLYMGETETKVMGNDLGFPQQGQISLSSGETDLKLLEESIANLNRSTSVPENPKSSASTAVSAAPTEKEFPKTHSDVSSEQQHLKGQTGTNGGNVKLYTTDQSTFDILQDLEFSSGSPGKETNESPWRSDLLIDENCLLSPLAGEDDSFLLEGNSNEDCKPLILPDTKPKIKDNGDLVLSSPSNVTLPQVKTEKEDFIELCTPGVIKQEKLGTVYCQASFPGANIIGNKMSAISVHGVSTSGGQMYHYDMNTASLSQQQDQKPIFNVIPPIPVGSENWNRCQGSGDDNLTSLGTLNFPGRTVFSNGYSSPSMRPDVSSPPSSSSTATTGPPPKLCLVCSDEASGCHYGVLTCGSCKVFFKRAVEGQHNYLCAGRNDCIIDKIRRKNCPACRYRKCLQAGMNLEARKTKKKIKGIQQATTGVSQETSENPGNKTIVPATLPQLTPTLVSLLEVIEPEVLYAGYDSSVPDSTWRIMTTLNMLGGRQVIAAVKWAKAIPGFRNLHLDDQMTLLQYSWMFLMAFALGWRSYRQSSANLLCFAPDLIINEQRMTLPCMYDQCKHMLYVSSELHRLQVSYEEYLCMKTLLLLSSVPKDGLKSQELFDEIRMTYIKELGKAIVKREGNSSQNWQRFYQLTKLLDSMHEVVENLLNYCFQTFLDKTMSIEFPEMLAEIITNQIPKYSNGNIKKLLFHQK
Sequence of Cytochrome P450 1A2 (Homo sapiens) (P05177 whole entry, looked up): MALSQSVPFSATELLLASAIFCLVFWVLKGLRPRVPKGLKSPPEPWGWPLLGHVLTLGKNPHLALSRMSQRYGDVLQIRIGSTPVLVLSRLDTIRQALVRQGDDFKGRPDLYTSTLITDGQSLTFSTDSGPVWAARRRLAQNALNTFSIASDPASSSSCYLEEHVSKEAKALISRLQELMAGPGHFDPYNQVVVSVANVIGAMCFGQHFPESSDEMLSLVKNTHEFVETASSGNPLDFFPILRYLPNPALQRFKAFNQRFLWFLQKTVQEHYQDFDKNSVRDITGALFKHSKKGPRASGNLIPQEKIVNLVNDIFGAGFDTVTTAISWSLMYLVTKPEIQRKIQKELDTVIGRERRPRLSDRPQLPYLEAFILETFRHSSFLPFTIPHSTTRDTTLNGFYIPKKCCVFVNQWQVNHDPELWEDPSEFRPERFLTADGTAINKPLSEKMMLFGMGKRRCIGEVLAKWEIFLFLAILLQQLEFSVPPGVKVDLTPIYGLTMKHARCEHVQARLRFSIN
Sequence of Lysosomal acid glucosylceramidase (Homo sapiens) (P04062 whole entry, looked up): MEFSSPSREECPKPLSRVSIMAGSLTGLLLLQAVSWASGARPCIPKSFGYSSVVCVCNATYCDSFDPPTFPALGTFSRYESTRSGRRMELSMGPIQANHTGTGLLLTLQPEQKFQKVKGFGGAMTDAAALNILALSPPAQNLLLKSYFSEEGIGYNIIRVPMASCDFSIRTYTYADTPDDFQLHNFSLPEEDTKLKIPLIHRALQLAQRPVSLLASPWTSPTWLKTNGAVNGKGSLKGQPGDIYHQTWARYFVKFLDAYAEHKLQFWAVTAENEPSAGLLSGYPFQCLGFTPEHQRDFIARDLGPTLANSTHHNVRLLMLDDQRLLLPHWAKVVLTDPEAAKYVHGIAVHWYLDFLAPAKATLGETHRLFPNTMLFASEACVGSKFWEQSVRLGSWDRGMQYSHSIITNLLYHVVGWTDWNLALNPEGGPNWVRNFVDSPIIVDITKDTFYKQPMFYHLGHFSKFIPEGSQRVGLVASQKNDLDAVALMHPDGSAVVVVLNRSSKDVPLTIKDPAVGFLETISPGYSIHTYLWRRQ
Sequence of Cytochrome P450 3A4 (Homo sapiens) (P08684 whole entry, looked up): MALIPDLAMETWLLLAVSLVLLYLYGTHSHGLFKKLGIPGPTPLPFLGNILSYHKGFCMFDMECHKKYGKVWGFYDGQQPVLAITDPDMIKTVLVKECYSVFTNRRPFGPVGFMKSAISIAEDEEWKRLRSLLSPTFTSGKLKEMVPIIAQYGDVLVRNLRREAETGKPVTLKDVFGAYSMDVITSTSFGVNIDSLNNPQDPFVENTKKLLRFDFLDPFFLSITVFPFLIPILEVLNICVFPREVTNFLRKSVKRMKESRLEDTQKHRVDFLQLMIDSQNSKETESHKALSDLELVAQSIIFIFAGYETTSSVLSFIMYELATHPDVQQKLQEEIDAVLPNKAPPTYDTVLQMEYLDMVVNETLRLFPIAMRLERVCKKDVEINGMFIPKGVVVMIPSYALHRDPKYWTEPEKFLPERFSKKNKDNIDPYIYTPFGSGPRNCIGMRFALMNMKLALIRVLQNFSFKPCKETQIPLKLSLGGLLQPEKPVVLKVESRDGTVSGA
Sequence of Ubiquitin carboxyl-terminal hydrolase 1 (Homo sapiens) (O94782 whole entry, looked up): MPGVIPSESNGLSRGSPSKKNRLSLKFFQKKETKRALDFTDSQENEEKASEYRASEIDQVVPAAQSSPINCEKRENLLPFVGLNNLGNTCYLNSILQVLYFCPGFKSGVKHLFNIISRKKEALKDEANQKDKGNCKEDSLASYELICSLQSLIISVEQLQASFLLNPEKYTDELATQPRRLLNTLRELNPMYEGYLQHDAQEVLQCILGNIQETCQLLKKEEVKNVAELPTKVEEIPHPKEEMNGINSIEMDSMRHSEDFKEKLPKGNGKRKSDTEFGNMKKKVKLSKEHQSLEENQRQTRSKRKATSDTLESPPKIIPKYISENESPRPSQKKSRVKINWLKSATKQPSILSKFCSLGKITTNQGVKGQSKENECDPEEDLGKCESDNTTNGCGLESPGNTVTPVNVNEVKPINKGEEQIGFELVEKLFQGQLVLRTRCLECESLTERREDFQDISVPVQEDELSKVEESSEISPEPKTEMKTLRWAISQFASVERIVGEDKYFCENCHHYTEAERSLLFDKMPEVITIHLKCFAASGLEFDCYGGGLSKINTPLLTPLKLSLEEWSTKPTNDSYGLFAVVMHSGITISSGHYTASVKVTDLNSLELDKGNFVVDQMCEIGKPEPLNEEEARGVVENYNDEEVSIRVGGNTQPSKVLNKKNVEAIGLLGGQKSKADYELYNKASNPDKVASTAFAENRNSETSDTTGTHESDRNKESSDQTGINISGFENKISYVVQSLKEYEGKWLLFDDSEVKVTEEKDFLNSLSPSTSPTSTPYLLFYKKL
Sequence of Dual specificity protein kinase CLK4 (Homo sapiens) (Q9HAZ1 whole entry, looked up): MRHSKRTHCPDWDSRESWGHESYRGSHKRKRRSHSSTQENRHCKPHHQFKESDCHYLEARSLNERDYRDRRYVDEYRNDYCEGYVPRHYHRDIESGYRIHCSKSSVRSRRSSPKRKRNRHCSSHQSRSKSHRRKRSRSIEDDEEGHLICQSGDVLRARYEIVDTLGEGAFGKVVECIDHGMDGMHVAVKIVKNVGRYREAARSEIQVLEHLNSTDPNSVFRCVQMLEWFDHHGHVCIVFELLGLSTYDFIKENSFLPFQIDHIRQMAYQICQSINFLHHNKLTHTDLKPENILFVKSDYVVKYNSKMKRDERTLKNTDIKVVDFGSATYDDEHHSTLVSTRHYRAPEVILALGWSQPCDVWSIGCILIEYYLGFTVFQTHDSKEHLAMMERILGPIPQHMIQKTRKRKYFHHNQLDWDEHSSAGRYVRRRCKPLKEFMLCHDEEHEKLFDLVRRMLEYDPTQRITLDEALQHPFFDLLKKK
Sequence of 3',5'-cyclic-AMP phosphodiesterase 4B (Homo sapiens) (Q07343 whole entry, looked up): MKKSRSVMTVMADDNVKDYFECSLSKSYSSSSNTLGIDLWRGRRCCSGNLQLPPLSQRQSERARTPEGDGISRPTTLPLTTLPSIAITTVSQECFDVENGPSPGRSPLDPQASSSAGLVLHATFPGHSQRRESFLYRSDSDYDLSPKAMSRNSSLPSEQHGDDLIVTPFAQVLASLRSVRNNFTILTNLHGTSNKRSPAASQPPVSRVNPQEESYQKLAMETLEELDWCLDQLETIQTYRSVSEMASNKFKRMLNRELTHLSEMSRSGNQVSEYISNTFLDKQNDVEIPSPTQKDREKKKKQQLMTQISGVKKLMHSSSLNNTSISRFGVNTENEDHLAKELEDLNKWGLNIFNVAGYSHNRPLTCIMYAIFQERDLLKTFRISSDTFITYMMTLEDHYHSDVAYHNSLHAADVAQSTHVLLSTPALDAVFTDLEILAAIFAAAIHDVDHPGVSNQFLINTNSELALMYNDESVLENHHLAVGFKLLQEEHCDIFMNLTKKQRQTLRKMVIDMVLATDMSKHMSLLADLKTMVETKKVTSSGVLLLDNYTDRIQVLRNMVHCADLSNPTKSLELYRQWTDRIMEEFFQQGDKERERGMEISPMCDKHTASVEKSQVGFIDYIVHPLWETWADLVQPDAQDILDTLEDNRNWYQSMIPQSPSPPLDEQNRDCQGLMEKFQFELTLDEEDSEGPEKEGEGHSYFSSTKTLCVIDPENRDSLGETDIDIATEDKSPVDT
Sequence of Cytochrome P450 2D6 (Homo sapiens) (P10635 whole entry, looked up): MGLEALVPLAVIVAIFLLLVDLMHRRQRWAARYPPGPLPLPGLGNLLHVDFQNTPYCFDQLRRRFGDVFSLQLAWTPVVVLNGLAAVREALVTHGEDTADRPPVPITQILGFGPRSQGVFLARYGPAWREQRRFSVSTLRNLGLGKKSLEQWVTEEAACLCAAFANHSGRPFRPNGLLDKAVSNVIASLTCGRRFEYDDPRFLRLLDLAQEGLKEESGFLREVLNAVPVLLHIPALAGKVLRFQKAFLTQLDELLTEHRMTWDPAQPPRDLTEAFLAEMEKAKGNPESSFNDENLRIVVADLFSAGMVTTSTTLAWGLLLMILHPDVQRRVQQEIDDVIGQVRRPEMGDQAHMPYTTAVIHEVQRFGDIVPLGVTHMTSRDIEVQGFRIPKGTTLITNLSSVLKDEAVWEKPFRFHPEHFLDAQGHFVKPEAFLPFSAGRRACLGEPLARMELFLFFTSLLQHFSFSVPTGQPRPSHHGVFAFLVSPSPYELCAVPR

Row | SMILES | Potency [1] [µM] | activity change, negative = inhibition [2] [%] | Potency [3] | activity change, negative = inhibition [4] [%] | activity, negative = inhibition [5] [%] | Potency [6] [µM] | Potency [7] [µM] | Potency [8] | Potency [9] | Potency [10] | Potency [11] | Potency [12] | Potency [13] | outcome [14] | Potency [15] | Potency [16] | Potency [17] | Potency [18] | activation [19] [%] | Potency [19]
1 | Cc1nc2cnc(Nc3ccccc3)nc2n(CCc2ccccc2)c1=O | > 11.4 | -7.04 | 2.51 µM (active) | -9.65 | -6.93 | > 9.22 | > 46 | inactive | inactive | inactive | inactive | inactive | inactive | inactive | – | – | – | – | – | –
2 | CCNc1ncc2nc(CCc3ccccc3)c(=O)n(Cc3ccc(F)cc3)c2n1 | > 11.4 | – | 3.16 µM (active) | 20.5 | 26.2 | > 9.22 | > 46 | inactive | – | inactive | inactive | – | inactive | inactive | 2.51 µM (active) | inactive | – | – | – | –
3 | CN(C)C(=O)c1ccc(-c2nccc(NCc3cccs3)n2)cc1 | > 11.4 | -0.866 | 15.8 µM (active) | 3.58 | -7.66 | – | > 46 | inactive | inactive | inactive | inactive | inactive | inactive | inactive | – | – | – | – | – | –
4 | COc1ccc2[nH]cc(CCNc3cc(-c4ccccc4C)ncn3)c2c1 | – | -2.94 | 1 µM (active) | -8.49 | -6.58 | > 46 | > 46 | – | inactive | inactive | 25.1 µM (active) | – | inactive | inactive | 5.01 µM (active) | 15.8 µM (active) | 7.94 µM (active) | 7.94 µM (active) | -7.71 | –
5 | Cn1c(=O)c(-c2cccc(F)c2)nc2cncnc21 | > 11.4 | -15.2 | – | 8.36 | -5.84 | > 9.22 | > 46 | inactive | inactive | inactive | inactive | inactive | inactive | inactive | – | – | – | – | -8.58 | –
6 | c1cncc(CNc2ncncc2-c2ccoc2)c1 | > 11.4 | 2.19 | – | 7.14 | -4.52 | > 46 | > 46 | inactive | inactive | – | inactive | inactive | inactive | inactive | – | – | – | – | – | –
7 | CCNc1ncc2nc(-c3cc(F)cc(F)c3)c(=O)n(CCOC)c2n1 | > 11.4 | – | 3.16 µM (active) | – | – | > 9.22 | > 46 | inactive | – | inactive | inactive | inactive | inactive | inactive | – | – | 0.316 µM (active) | – | – | –
8 | CN(C)c1ccc(-c2cncnc2Nc2ccccc2)cc1 | > 11.4 | – | 0.398 µM (active) | -2.66 | -12 | > 46 | > 46 | – | – | inactive | 22.4 µM (active) | inactive | inactive | inactive | 0.631 µM (active) | – | – | 0.316 µM (active) | – | –
9 | CN(C)c1ncc2nc(-c3ccc(Cl)cc3)c(=O)n(C[C@H]3CCCO3)c2n1 | > 11.4 | – | 3.98 µM (active) | 21.9 | 11.6 | > 9.22 | > 46 | inactive | inactive | – | inactive | inactive | inactive | inactive | – | – | – | – | – | –
10 | Cc1noc(C)c1-c1nc(NCc2ccccc2)c2ccccc2n1 | > 11.4 | -3.06 | – | – | -4.57 | > 46 | > 46 | inactive | – | – | inactive | inactive | 6.31 µM (active) | inactive | – | – | – | – | – | –
11 | O=c1c(-c2cccs2)nc2cnc(N3CCNCC3)nc2n1Cc1cccs1 | > 11.4 | – | 3.98 µM (active) | – | – | > 9.22 | > 46 | inactive | inactive | inactive | inactive | – | 28.2 µM (active) | inactive | 2.51 µM (active) | – | – | – | – | –
12 | COCCNc1ncnc2ccc(-c3c(C)noc3C)cc12 | > 11.4 | – | 3.98 µM (active) | – | – | > 46 | > 46 | inactive | inactive | inactive | 3.98 µM (active) | 1.41 µM (active) | inactive | inactive | – | – | – | – | – | 1.58 µM (active)
13 | COCCn1c(=O)c(-c2ccc(Cl)cc2)nc2cnc(N(C)C)nc21 | – | -3.17 | 1 µM (active) | -3.15 | – | > 9.22 | > 46 | – | inactive | – | inactive | inactive | inactive | inactive | – | – | – | – | – | –
